Laboratory results published in PubChem BioAssay AID1467 (National Center for Advancing Translational Sciences (NCATS), 2008).
Screen size: about 230,000 compounds; fewer than 10 were called active. Calls follow the shape of the dose curve; as a rule, active = well fitted curve in the direction sought with a large enough effect; inconclusive = small, poorly fitted or top-dose-only effect, or effect the other way, or another doubt; inactive = no such curve, though single readings can be large or run the other way. These entries were drawn from the full list.

The compounds below were run against Alpha-galactosidase A (Homo sapiens) (UniProt P06280) (assay: qHTS Assay for Inhibitors of Human alpha-Galactosidase at pH 4.5.). Conditions: purified enzyme, 4-MU-alpha-Gal fluorescence; series mostly up to 105 µM.
Alpha-galactosidase A (Homo sapiens), sequence (P06280 whole entry, looked up): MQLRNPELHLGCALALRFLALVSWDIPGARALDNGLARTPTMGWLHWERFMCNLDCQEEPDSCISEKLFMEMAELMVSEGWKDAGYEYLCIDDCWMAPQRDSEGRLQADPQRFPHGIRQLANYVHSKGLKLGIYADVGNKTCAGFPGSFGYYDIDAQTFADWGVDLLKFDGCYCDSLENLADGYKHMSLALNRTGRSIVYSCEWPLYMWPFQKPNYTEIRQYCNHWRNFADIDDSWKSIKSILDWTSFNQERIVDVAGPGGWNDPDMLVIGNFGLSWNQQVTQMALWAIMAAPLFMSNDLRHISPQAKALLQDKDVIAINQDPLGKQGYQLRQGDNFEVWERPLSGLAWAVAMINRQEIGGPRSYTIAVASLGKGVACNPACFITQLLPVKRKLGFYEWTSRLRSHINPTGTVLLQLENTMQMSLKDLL
From the text: NIH Chemical Genomics Center [NCGC]
NIH Molecular Libraries Probe Production centers Network [MLPCN]
Assay Submitter (PI): Wei Zheng
Alpha-galactosidase is a homodimeric glycoprotein that hydrolyzes the terminal alpha-galactosyl moieties from glycolipids and glycoproteins. Deficiency of this enzyme results in Fabry Disease with progressive accumulation of globotriaosylceramide and other glycosphingolipids in vascular endothelial cells that causes renal failure, myocardial infarction and stroke, and premature death in patients. It has been reported that the improper folding and trafficking of alpha-galactosidase resulting from the genetic mutations may account for a significant numbers of Fabry patients. […] We optimized this alpha-galactosidase assay in 1536-well plate format for identifying the novel small molecule inhibitors with the structures other than the sugar analogs in order to develop the new pharmacological chaperones. Although this assay has the same protocol as PubChem AID 992, this is a separate project and, therefore, is published as a separate assay
NCGC Assay Protocol Summary:
This is a fluorogenic enzyme assay with 4-Methylumbelliferyl alpha-D-galactopyranoside as the substrate and human […] as the enzyme preparation. Upon the hydrolysis of this fluorogenic substrate, the resulting product, […]. 4-Methyllumbelliferone, can be excited at 365 nm and emits at 440 nm. This fluorescence which can be detected by a standard fluorescence plate reader. Data were normalized to the controls for basal activity (without enzyme) and 100% activity (with enzyme). In the AC50 values were determined from concentration-response data modeled with the standard Hill equation.
Assay buffer: 50 mM citric acid (titrated with potassium phosphate to pH 4.5), 0.005% Tween-20, pH 4.5. (pH 4.5 is an optimal condition for this enzyme assay)
1536-well assay protocol for the human alpha-galactosidase:
(1) Add 2 ul/well of enzyme (12 nM final)
(2) Add 23 nL compounds in DMSO solution. The final titration was 0.7 nM to 77 uM.
(3) Add 1 ul of substrate (400 uM final)
(4) Incubate at room temperature for 20 min.
(5) Add 2 ul stop solution (1M NaOH and 1M Glycine mixture, pH 10)
(6) Detect the assay plate in a ViewLux plate reader (PerkinElmer) with Ex=365 nm and Em=440nm.
Keywords: MLSMR, MLPCN, NIH Roadmap, qHTS, NCGC, : Alpha-galactosidase, Fabry Disease, pharmacological chaperone, chaperone therapy
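Also: 0% = full activity with enzyme and -100% = basal without enzyme.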

Activity change, negative = inhibition, inactive:
C=C1c2cccc(OC)c2O[C@H](C(=O)OCC)[C@@H]1CCCCCC
C=CCn1c2ccccc2c2nnc(SCc3[nH]c(=O)[nH]c3C(=O)CCCCC(=O)OCC)nc21
O=C(COC(=O)CNC(=O)c1ccccc1F)NCC(F)(F)F
COC(=O)C1=C(C(=O)OC)[C@@H]2N(C)c3ccccc3[C@@]23C[C@@H](C(=O)OC)N(S(=O)(=O)c2ccc(Br)cc2)C3=N1
O=C(NCCCN1CCOCC1)c1cc2c(s1)CCC2
CCOc1ccc(C2NC(=S)NC3=C2CCc2ccccc23)cc1 (stereo not drawn)
COc1cc(OC)c2c(-c3cccc(-c4cccc(N)c4)c3)cc(=O)oc2c1
Cc1ccc(NC(=O)O[C@@H]2C(=O)c3cc(Br)ccc3O[C@H]2c2ccc3c(c2)OCO3)cc1Br
CC1=C(C)CC(C(=O)NNC(=O)c2ccccc2O)C(C(=O)O)C1 (stereo not drawn)
O=S(=O)(Cc1noc(-c2ccc(OC(F)(F)F)cc2)n1)c1ccc(F)cc1
COc1cc(CNCCN(C)C)ccc1OCc1c(F)cccc1Cl
Clc1ccc(-c2csc(-c3ccncc3)n2)cc1
CCOc1cc(N2CCOCC2)c(OCC)cc1NC(=O)c1ccc(C)s1
NC1CCN(O)C1=O (stereo not drawn)
COc1ccc(S(=O)(=O)N(C)C)cc1NC(=O)CSc1ncccn1
O=C(COc1ccccc1)N1CCN=C1SCc1cccc(F)c1
CC(=O)/C(C)=N/O
CCO[C@H]1OC(C(=O)N2CCN(Cc3ccccc3)CC2)=C[C@@H](c2cn(C(C)=O)c3ccccc23)[C@@H]1CCCO
C=C/C1=C/Cc2ccccc2[C@H](C[N+](=O)[O-])C(C(=O)OC)(C(=O)OC)C1
NNC(=O)c1oc2nc(-c3ccccc3)cc(-c3ccco3)c2c1N
S=C(NCCCc1cnc[nH]1)NCCCN(Cc1ccc(Cl)c(Cl)c1)c1ccc(Br)cn1
Cc1cccc([C@H]2[C@@H]3C=CC[C@@H](C)[C@@H]3C(=O)N2Cc2ccccc2)c1
CCN(CCn1cccn1)C(=O)CC1C(=O)NCCN1Cc1cccc(OC)c1OC (stereo not drawn)
O=[N+]([O-])c1ccc(N2CCNCC2)cc1NCc1cccnc1
S=C(NNC(=S)NC1CC2C=CC1C2)NC1CC2C=CC1C2 (stereo not drawn)
COC(=O)N1C(/C=C/C=C/c2ccc(OC)cc2)=Cc2ccccc2C1CC(C)=O (stereo not drawn)
COc1ccc(C(=O)COC(=O)c2nn(C)c(=O)c3ccccc23)c(OC)c1
COc1cccc(NC(=S)NCc2ccco2)c1
Cn1c(SCC(=O)NC2CCCCC2)nnc1-c1ccc(N)cc1
COC(=O)C1=C(C(=O)OC)[C@@H]2N(C)c3ccccc3[C@@]23C[C@@H](C(=O)OC)N(S(=O)(=O)c2cccs2)C3=N1
CN1CCC(=NNC(=O)CN(c2cccc(Cl)c2)S(C)(=O)=O)CC1
NC(=O)CC(NC(=O)Cc1cccc2ccccc12)c1ccc(NCc2cc(F)ccc2F)c([N+](=O)[O-])c1 (stereo not drawn)
N#Cc1cccc(CS(=O)(=O)c2nnnn2-c2cc(C(F)(F)F)cc(C(F)(F)F)c2)c1
Cc1cc(C(=O)COC(=O)CNC(=O)c2ccc(F)cc2)c(C)n1Cc1ccco1
OCCC1CN(Cc2ccc3nsnc3c2)CCN1C1CCCCC1 (stereo not drawn)
Cc1cc(C)cc(N(CC(=O)NCCSCc2ccco2)S(C)(=O)=O)c1
CC1CCN(c2c(NCc3ccc(C(=O)NCc4ccccc4)cc3)c(=O)c2=O)CC1
CNC(=O)c1ccc(NC(=O)c2cccc(C(F)(F)F)c2)cc1
Nc1ccc(OCC(O)C[n+]2ccc(CCS(=O)(=O)[O-])cc2)cc1 (stereo not drawn)
Cc1cccc2c1N(CCOc1ccccc1)C(=O)C2=O
CN1C(=O)/C(=C\c2ccc(-c3ccccc3)o2)SC1=S
C/C(=N\NC(=O)c1cccc(N2CCCC2=O)c1)c1ccc(N)cc1
CC(C)(C)Nc1c(-c2cccs2)nc2ccccn12
Cc1csc(-c2coc3cc(O[C@@H]4O[C@H](CO)[C@@H](O)[C@@H](O)[C@H]4O)ccc3c2=O)n1
c1ccc2c(c1)CSc1sccc1C2=C1CCNCC1
CC(=O)CC(c1ccccc1)C1C(=O)Oc2ccccc2C1=O (stereo not drawn)
COC(=O)C1=C(C(=O)OC)[C@@H]2N(Cc3ccccc3)c3ccccc3[C@@]23C[C@@H](C(=O)OC)N(S(=O)(=O)c2ccc(C(F)(F)F)cc2)C3=N1
O=C(NCCN1CCOCC1)c1ccc2c(c1)N(Cc1ccc(Cl)cc1)CCS2
C/C=C(\C)C(=O)OC1C(OC(=O)C2(C)OC2C)c2cc3ccc(=O)oc3cc2OC1(C)C (stereo not drawn)
CNC(=S)N1CCC(NC(=O)C(Cc2ccc(F)cc2)NC(C)=O)CC1 (stereo not drawn)
Cc1oc2cc([N+](=O)[O-])c(O)c([N+](=O)[O-])c2c1C(=O)c1ccc(Br)cc1
CCc1ccc(NC(=O)C(=O)N/N=C(\C)CC(=O)NCCOC)cc1 3.4% [at 21.1 µM]
CCOc1ccc(NC(=O)c2ccc(CSc3nnnn3C)cc2)cc1
COC(=O)C1=C(C(=O)OC)[C@@H]2Nc3ccccc3[C@@]23C[C@@H](C(=O)OC)N(S(=O)(=O)c2ccc([N+](=O)[O-])cc2)C3=N1
COc1ccc(Nc2ncnc3ccc(OC)cc23)cc1
C[N+]1(CC(O)COc2ccccc2)CCN(C(=O)c2ccc([N+](=O)[O-])cc2)CC1 (stereo not drawn)
C/C=C(\C)C(=O)O[C@H]1CC(C)=C2C(=O)C=C(C)C2[C@@H]2OC(=O)[C@@](C)(OC(=O)C=C(C)C)C21 (stereo partly drawn)
Cc1nc(SCc2ccc(F)cc2)c([N+](=O)[O-])[nH]1
C=CCN1C(=O)C(Cc2ccc(OCC)cc2)SC1=Nc1ccc(C(=O)O)cc1 (stereo not drawn)
Cc1ccc(C)c(-n2nnnc2SCC(=O)c2c(N)n(C)c(=O)n(C)c2=O)c1
COc1ccc2c(c1)O[C@@H](c1ccc3c(c1)OCO3)[C@H](OC(=O)NCc1ccco1)C2=O
Cc1cn(C2OC[C@@H](O)[C@@H]2CO)c(=O)[nH]c1=O (stereo partly drawn)
Brc1ccc(C2=NCCC(c3ccccc3)O2)cc1 (stereo not drawn)
C[C@@H]1C(c2ccc(F)cc2)=NN(c2ccc(Br)cc2)[C@H]1C(=O)N1CCOC1=O
Cc1csc(SCC(=O)Nc2sccc2C#N)n1
COC(=O)c1ccc(S(=O)(=O)N(CCO)Cc2ccccc2)n1C
Nc1nc(C23CC4CC(CC(C4)C2)C3)cs1
CN(CCc1cn[nH]c1)C(=O)CC1C(=O)NCCN1Cc1cccc(Oc2ccccc2)c1 (stereo not drawn)
Cc1cc(C)nc(SC2CCCCC2NS(=O)(=O)c2ccc(Cl)cc2)n1 (stereo not drawn)
Cc1ccc(S(=O)(=O)N2CCC(C(=O)OCC(=O)N3CC(=O)Nc4ccccc43)CC2)cc1
Cc1ccc(C2CC(c3cccc(NS(C)(=O)=O)c3)=NN2S(C)(=O)=O)cc1 (stereo not drawn)
CCOC(=O)C1=C(C)c2ccccc2OC1(C)C(=O)OCC (stereo not drawn)
Cc1cccc(NC(=S)NCc2ccc3[nH]c4c(c3c2)CCCC4)c1
COc1ccc(-c2c(C)cc3oc(=O)cc(-c4ccccc4)c3c2C)cc1OC
OC[C@H]1O[C@@H](n2cnc3c(NC4CCCC4)ncnc32)[C@H](O)[C@H]1O
COC1(C2=NCCN2)COc2ccccc2O1 (stereo not drawn)
COC(C)C(C(=O)OCC1=CCN2CC[C@H](O)[C@@H]12)C(C)C (stereo partly drawn)
COc1ccc(-c2nc3c(c4c2C[C@H](c2ccccc2)OC4)CN(C(=O)c2ccco2)CC3)c(C)c1
CCn1c(SCC(=O)Nc2ccc(C)cc2)nc2nc3c(cc2c1=O)CCCC3
Cc1cc(N)n(-c2ccc(S(=O)(=O)N3CCCC3)cc2[N+](=O)[O-])n1
Cc1cc(Cl)ccc1OCc1nc(-c2ccncc2)no1
CC(C)(C)NS(=O)(=O)CC12CCC(CC1=O)C2(C)C (stereo not drawn)
CCn1c(SCc2ccccc2)nc2c(c1=O)SCC2
COc1ccc(-c2nc3c(c4c2C[C@H](c2ccccc2)OC4)CN(C(=O)C2CC2)CC3)c(C)c1
C=CCN1c2ccccc2[C@]23C[C@@H](C(=O)OC)N(S(=O)(=O)c4ccc([N+](=O)[O-])cc4)C2=NC(C(=O)OC)=C(C(=O)OC)[C@H]13
O=C(CSc1cccc[n+]1[O-])c1ccc(Cl)cc1
O=C(NCc1cccnc1)c1cnc2ccccc2n1
CCCCS(=O)(=O)N1C2=NC(C(=O)OC)=C(C(=O)OC)[C@@H]3N(Cc4ccccc4)c4ccccc4[C@]23C[C@H]1C(=O)OC
Nn1c(SCC(=O)Nc2nccs2)nncc1=O
O=c1[nH]c(SCc2cccc(F)c2)nc2ccccc12
COc1ccc(/C=N/OCC(=O)N(Cc2ccccc2)c2ccccc2C(=O)O)cc1
O=C(COc1cccc(F)c1)Oc1ccc(C(=O)c2ccccc2)cc1
COc1ccc(-c2nc3c(c4c2C[C@H](c2ccccc2)OC4)CN(S(=O)(=O)c2c(C)noc2C)CC3)c(C)c1
